“And” between values parts separate entries of the source, which are not always exact repeats. Equal entries are not always repeated. The source holds several records for some structures; these can differ, active in one and inactive in another. The source made the active and inactive calls. Rule for the calls: active = hit-call score of the fitted dose curve at least 0.9, where 1 is the maximum; inactive = score below 0.9.

Read-out in experiment [1]: Vascular cell adhesion molecule 1 (VCAM1), VCAM1 (gene 7412)
Kind of experiment: BSK_4H_VCAM1: BioMAP Diversity Plus: 4H Assay for Vascular cell adhesion molecule 1 (VCAM1) Biomarker Activity (AID 2283033).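 For outcome: cell-surface VCAM-1 protein measured by ELISA.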 To be noted: primary human endothelial cells (HUVEC); actives raise or lower the signal. Put shortly:
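VCAM-1 ELISA read 24 h after chemical dosing of HUVEC in the BioMAP 4H system, with gain or loss of signal fitted relative to DMSO. Parallel SRB staining (560 nm) checked overt cytotoxicity.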

Read-out in experiment [2]: Interferon-gamma inducible Protein 10 (IP10), CXCL10 (gene 3627)
Kind of experiment: BSK_BE3C_IP10: BioMAP Diversity Plus: BE3C Assay for Interferon-gamma inducible Protein 10 (IP10) Biomarker Activity (AID 2283034). The settings on record: primary human bronchial epithelial cells; actives raise or lower the signal. Put shortly:
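IP-10 quantified by ELISA in human primary bronchial epithelial cell cultures at 24 hours post-dosing. Gain or loss of signal fitted relative to DMSO; parallel SRB staining assessed overt cytotoxicity.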

Read-out in experiment [3]: Monokine induced gamma interferon (MIG), CXCL9 (gene 4283)
Kind of experiment: BSK_BE3C_MIG: BioMAP Diversity Plus: BE3C Assay for Monokine induced gamma interferon (MIG) Biomarker Activity (AID 2283035). To be noted: primary human bronchial epithelial cells; actives raise or lower the signal. Summed up:
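Dose cells (human primary bronchial epithelial), incubate 24 h, quantify MIG by ELISA, then fit concentration–response in both directions relative to DMSO control.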

Read-out in experiment [4]: Transforming growth factor beta 1 (TGFb1), TGFB1 (gene 7040)
Kind of experiment: BSK_BE3C_TGFb1: BioMAP Diversity Plus: BE3C Assay for Transforming growth factor beta 1 (TGFb1) Biomarker Activity (AID 2283036;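 for outcome: TGF-b1 protein level measured by ELISA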). The settings on record: primary human bronchial epithelial cells; actives raise or lower the signal. Summed up:
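ELISA readout of TGF-b1 from human lung bronchial epithelial primary cells, taken 24 h post-treatment. Gain or loss of signal fitted relative to DMSO baseline, with parallel SRB staining for overt cytotoxicity.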

Read-out in experiment [5]: Plasminogen activator inhibitor-1 (PAI1), SERPINE1 (gene 5054)
Kind of experiment: BSK_BE3C_PAI1: BioMAP Diversity Plus: BE3C Assay for Plasminogen activator inhibitor-1 (PAI1) Biomarker Activity (AID 2283037). To be noted: primary human bronchial epithelial cells; actives raise or lower the signal. Put shortly: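 PAI-1 was measured by ELISA in human primary bronchial epithelial cultures 24 h after chemical dosing, with cytotoxicity checked by SRB total-protein staining in parallel cultures. Activity was fitted in both directions relative to DMSO.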

Read-out in experiment [6]: urokinase plasminogen activator (uPA), PLAU (gene 5328)
In words: BSK_BE3C_uPA: BioMAP Diversity Plus: BE3C Assay for urokinase plasminogen activator (uPA) Biomarker Activity (AID 2283038).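 For outcome: uPA protein level quantified by ELISA in cell cultures; uPA read one day after compound addition.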 To be noted: primary human bronchial epithelial cells; actives raise or lower the signal. Summed up:
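Using confluent primary human lung bronchial epithelial cultures, we dosed chemicals, waited 24 h, then ran a uPA ELISA, fitting bidirectionally against DMSO.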

Read-out in experiment [7]: Urokinase-type plasminogen activator receptor (uPAR), PLAUR (gene 5329)
In words: BSK_BE3C_uPAR: BioMAP Diversity Plus: BE3C Assay for Urokinase-type plasminogen activator receptor (uPAR) Biomarker Activity (AID 2283039).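 For outcome: cells exposed to compound for one day before measurement.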 The settings on record: primary human bronchial epithelial cells; actives raise or lower the signal. Summed up:
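uPAR levels were measured by ELISA after 24 h compound treatment of primary human bronchial epithelial cells, fitted in both directions relative to DMSO. Parallel SRB staining served as the cytotoxicity read-out.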

Read-out in experiment [8]: Interleukin-6 (IL6), IL6 (gene 3569)
Kind of experiment: BSK_CASM3C_IL6: BioMAP Diversity Plus: CASM3C Assay for Interleukin-6 (IL6) Biomarker Activity for (AID 2283040). To be noted: primary human coronary artery smooth muscle cells; actives raise or lower the signal.

Read-out in experiment [9]: Tissue plasminogen activator (tPA), PLAT (gene 5327)
Kind of experiment: BSK_BE3C_tPA: BioMAP Diversity Plus: BE3C Assay for Tissue plasminogen activator (tPA) Biomarker Activity (AID 2283041).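 For outcome: tPA level quantified by ELISA one day after compound addition.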 The settings on record: primary human bronchial epithelial cells; actives raise or lower the signal. Put shortly:
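tPA measured by ELISA 24 h after dosing human primary bronchial epithelial cells (BE3C system). Changes in either direction were fitted against DMSO. Parallel cultures were stained with SRB to flag overt cytotoxicity.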

Read-out in experiment [10]: Interleukin-8 (IL8), CXCL8 (gene 3576)
Kind of experiment: BSK_CASM3C_IL8: BioMAP Diversity Plus: CASM3C Assay for Interleukin-8 (IL8) Biomarker Activity (AID 2283042).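 Note: IL-8 protein level quantified by ELISA.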 The settings on record: primary human coronary artery smooth muscle cells; actives raise or lower the signal.

For `CCCCC(CC)COC(=O)CCCCC(=O)OCc1ccccc1` (stereo not drawn), the result in [1], in [2], in experiment [3], in [4], in [5] and in [6] was inactive. Moreover, the result in experiment [7], in experiment [8], in [9] and in experiment [10] was inactive.
Take `O=c1c(-c2ccc(O)cc2)coc2cc(O)ccc12`: the result in [1], in experiment [2], in [3], in experiment [4], in [5] and in [6] was inactive. Besides, the result in experiment [7], in experiment [8], in [9] and in [10] was inactive.
Consider `NC(=O)N1C(=O)C(C(=O)c2cc(Cl)cs2)c2cc(F)c(Cl)cc21` (stereo not drawn), for which the AC50 (usually the concentration at which the activity in the assay is half-maximal) in experiment [1] was 24.5 µM (active); in experiment [2], 6.63 µM (active); in experiment [3] it was 9.59 µM (active); in experiment [4], 2.88 µM (active); in [5], 3.15 µM (active); in experiment [6], 6.91 µM (active). The AC50 is 6.27 µM (active) in [7] and 2.33 µM (active) in [9]. Moreover, the result in experiment [8] and in experiment [10] was inactive.
Turning to `CCCCCCC(=O)O`, the result in experiment [1], in experiment [2], in experiment [3], in experiment [4], in experiment [5] and in experiment [6] was inactive. The result in experiment [7], in experiment [8], in experiment [9] and in [10] was inactive.
Take `CCOC(=O)CC(O)(CC(=O)OCC)C(=O)OCC`: the outcome in experiment [1], in experiment [2], in experiment [3], in experiment [4], in experiment [5] and in experiment [6] was inactive. Besides, the result in [7], in experiment [8], in [9] and in experiment [10] was inactive.
As to `CC(=O)CC(C)(C)O`, the result in experiment [1], in experiment [2], in [3], in experiment [4], in experiment [5] and in [6] was inactive. Also, the result in [7], in experiment [8], in [9] and in [10] was inactive.
As to `c1ccc2cc3c(ccc4ccccc43)cc2c1`, the outcome in experiment [1], in experiment [2], in [3], in [4], in experiment [6] and in experiment [7] was inactive. Besides, the result in experiment [8], in experiment [9] and in experiment [10] was inactive. Besides, the AC50 in experiment [5] is 3.97 µM (active).
For the molecule `OCCC(F)(F)C(F)(F)C(F)(F)C(F)(F)C(F)(F)C(F)(F)C(F)(F)C(F)(F)F`, the half-maximal activity concentration (AC50) in [1] is 41.3 µM (active) and 22.7 µM (active); in [2], 12.7 µM (active) and 17.9 µM (active); in experiment [3], 33.5 µM (active) and 28.7 µM (active); in experiment [5] it was 16.7 µM (active) and 24.8 µM (active); in experiment [6], 27.9 µM (active) and 27.7 µM (active); in experiment [7], 20.9 µM (active) and 22.9 µM (active). Besides, the AC50 in experiment [9] was 11.6 µM (active) and 14 µM (active); in experiment [10], 42.7 µM (active). Besides, the outcome in [1], in [2], in experiment [3], in experiment [4], in experiment [5] and in experiment [6] was inactive. The outcome in experiment [7], in [8], in experiment [9] and in experiment [10] was inactive.
In the case of `COCC(C)OCC(C)O` (stereo not drawn), the outcome in experiment [1], in experiment [2], in experiment [3], in experiment [4], in experiment [5] and in experiment [6] was inactive. Also, the result in experiment [7], in experiment [8], in experiment [9] and in [10] was inactive.
Consider `CCCCCCCCC(=O)O`, for which the outcome in experiment [1], in [2], in [3], in [4], in [5] and in experiment [6] was inactive. The outcome in [7], in experiment [8], in experiment [9] and in experiment [10] was inactive.
Consider `Oc1cc2ccccc2c2ccccc12`, for which the half-maximal activity concentration (AC50) in experiment [1] is 8.16 µM (active); in [2] it was 13 µM (active); in experiment [3] it was 28.8 µM (active); in experiment [4], 13.9 µM (active); in [5], 24.9 µM (active); in [6], 13.9 µM (active). Further, the AC50 is 27.6 µM (active) in experiment [7], 8.56 µM (active) in [8], 14.7 µM (active) in experiment [9] and 10.6 µM (active) in experiment [10].
Turning to `CC(C)CCCCCCOC(=O)CCCCC(=O)OCCCCCCC(C)C`, the result in [1], in experiment [2], in experiment [3], in experiment [4], in [5] and in experiment [6] was inactive. In addition, the outcome in [7], in [8], in experiment [9] and in [10] was inactive.
For `CC(C)(C)c1ccc(O)c(C(C)(C)C)c1`, the AC50 in experiment [1] was 9.93 µM (active); in experiment [2], 31.7 µM (active); in experiment [3], 36.1 µM (active); in [4] it was 27.8 µM (active); in experiment [5], 31.6 µM (active); in experiment [6] it was 30.7 µM (active). For the same molecule, the AC50 in [7] is 36.3 µM (active); in experiment [8], 13.6 µM (active); in [9], 27.5 µM (active); in experiment [10], 27.2 µM (active).
In the case of `CN(C)C=O`, the result in [1], in experiment [2], in experiment [3], in experiment [4], in experiment [5] and in experiment [6] was inactive. The outcome in [7], in experiment [8], in experiment [9] and in experiment [10] was inactive.
Consider `OC1CCCCC1`, for which the outcome in experiment [1], in [2], in experiment [3], in experiment [4], in experiment [5] and in experiment [6] was inactive. Moreover, the result in experiment [7], in experiment [8] and in experiment [9] was inactive. Besides, the half-maximal activity concentration (AC50) in experiment [10] was 14.8 µM (active).

The values are drawn from PubChem BioAssay (EPA / NIEHS).
